# Screening results deposited in PubChem by National Center for Advancing Translational Sciences (NCATS).
# Shiga toxin inh = Shiga toxin inhibition | Vero cells, Shiga toxin protein synthesis inhibition reporter | inhibition, % at 38.7 µM | actives 9.2% (n = 290,000) | AID 2315; in the data active = inhibition mostly above about 28%, no sharp cut-off; inactive = mostly below about 43%; note: 0% is about no effect
# RE007 growth inh = less growth of the S. pombe RE007 Vpr strain. S. pombe RE007 Vpr strain, BacTiter-Glo ATP luminescence, 24 h. Potency, µM (highest dose often 92.2 µM), inactives show top-dose activity change, negative = less growth, usual class: inhibitors. actives 0.21% (n = 360,000). AID 651644; active = well fitted falling curve with a large enough effect; inconclusive = small, poorly fitted or top-dose-only effect; inactive = no such curve, though single readings can be large or run the other way; note: potency is the fitted concentration of half-maximal effect; % is set by controls: 0 for no effect and ±100 for the full control effect; nearly all actives have a fitted effect of over 50% in size
#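 Fission yeast strain RE007, carrying one chromosomally integrated HIV-1 vpr copy, was seeded at OD 0.01 in PMG+AL medium with 23 nL pinned compound. After 24 h at 30 °C and 99% humidity, viability was read by BacTiter-Glo luminescence.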
# CHX counter = counter-screen for Shiga toxin inhibitors: cycloheximide protein synthesis inhibition | cell reporter, cycloheximide protein synthesis inhibition counterscreen | max response, % | actives 12% (n = 300,000) | AID 2314; in the data active = max response mostly above about 13%, no sharp cut-off; inactive = mostly below about 14%; note: read at 38.3 µM for the half of the compounds with a filed dose; 0% is about no effect
# Tb PYK inh = blocks Trypanosoma brucei pyruvate kinase. Q57TT1. TbPYK enzyme, Kinase-Glo Plus ATP luminescence, 45 min. Potency, µM (top dose mostly 76.8 µM), for the others: at the top dose activity, negative = inhibition, usual class: inhibitors. actives 0.12% (n = 410,000). AID 624173; note: potency is the fitted concentration of half-maximal effect; % is set by controls: 0 for no effect and ±100 for the full control effect; nearly all actives have a fitted effect of over 50% in size
#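 Quantitative HTS: titrated library compounds versus trypanosomal pyruvate kinase in TEA buffer (pH 7.2) containing KCl, MgCl2, BSA and Tween-20. Reactions were initiated with ADP, 130 uM final. Kinase-Glo Plus luminescence was read after 45 min at RT.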
# LmPK inhibitor = LmPK (Leishmania mexicana) enzyme inhibition; Q27686; purified LmPK, Kinase-Glo ATP luminescence, 1 h; Potency, µM (highest dose often 57.5 µM), inactives show at the top dose activity change, negative = inhibition, usual class: inhibitors; actives 0.37% (n = 290,000); note: potency is the fitted concentration of half-maximal effect; % is set by controls: 0 for no effect and ±100 for the full control effect
# Target sequence (Q27686 whole entry, looked up): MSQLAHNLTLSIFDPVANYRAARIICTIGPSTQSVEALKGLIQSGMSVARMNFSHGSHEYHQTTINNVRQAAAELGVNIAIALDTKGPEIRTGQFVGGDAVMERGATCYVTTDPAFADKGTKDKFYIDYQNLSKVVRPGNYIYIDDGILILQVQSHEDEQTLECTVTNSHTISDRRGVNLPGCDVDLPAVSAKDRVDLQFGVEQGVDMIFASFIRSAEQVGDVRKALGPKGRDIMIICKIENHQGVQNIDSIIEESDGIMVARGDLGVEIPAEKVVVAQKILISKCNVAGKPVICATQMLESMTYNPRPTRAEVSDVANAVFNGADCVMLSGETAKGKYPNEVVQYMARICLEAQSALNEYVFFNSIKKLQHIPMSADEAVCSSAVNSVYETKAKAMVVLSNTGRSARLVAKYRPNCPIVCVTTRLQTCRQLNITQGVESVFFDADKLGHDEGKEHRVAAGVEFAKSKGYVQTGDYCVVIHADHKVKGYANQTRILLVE
#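 Purified LmPK (0.1 nM) with 0.5 mM PEP and 0.1 mM ADP in imidazole buffer pH 7.2 with MgCl2/KCl, 1 h at room temperature. ATP formed was read by luciferase luminescence and normalized to no-enzyme and uninhibited controls.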
# Giardia FBPA inh = blocks Giardia fructose-bisphosphate aldolase activity; purified Giardia FBPA; Potency, µM (highest dose often 59.6 µM), for the others: at the top dose activity, negative = inhibition, most hits filed as inhibitors; actives 0.71% (n = 290,000); AID 2451; note: potency is the fitted concentration of half-maximal effect; % is set by controls: 0 for no effect and ±100 for the full control effect; nearly all actives have a fitted effect of over 55% in size
# Target sequence (A8B2U2 whole entry, looked up): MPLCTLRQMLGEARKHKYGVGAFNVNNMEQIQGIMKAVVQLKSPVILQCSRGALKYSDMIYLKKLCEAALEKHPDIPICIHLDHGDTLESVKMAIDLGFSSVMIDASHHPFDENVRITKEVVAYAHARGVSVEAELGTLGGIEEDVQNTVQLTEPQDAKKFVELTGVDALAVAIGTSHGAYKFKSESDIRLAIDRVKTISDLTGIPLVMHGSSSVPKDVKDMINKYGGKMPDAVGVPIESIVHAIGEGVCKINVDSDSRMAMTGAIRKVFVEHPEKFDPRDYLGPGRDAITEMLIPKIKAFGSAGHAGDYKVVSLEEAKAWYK
#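 Giardia FBPA (40 nM reagent) was preincubated 10 min at RT with compound (up to 57.5 uM final), then substrate plus GAPDH/TPI/NAD/arsenate coupling system with diaphorase/resazurin was added; resorufin fluorescence (525/598 nm) was read after 20 min.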
# * = called active by the depositor; ? = inconclusive; · = not tested or not shown; + = active, no number; [ ] = remark or other dose. The full list was thinned out, with hits kept by preference. Unless noted, calls come from the whole dose curve; as a rule, active = well fitted curve in the direction sought with a large enough effect; inconclusive = small, poorly fitted or top-dose-only effect, or another doubt; inactive = no such curve, though single readings can be large; an effect the other way counts as inactive or inconclusive.
SMILES,Shiga toxin inh,RE007 growth inh,CHX counter,Tb PYK inh,LmPK inhibitor,Giardia FBPA inh
COc1ccc(CCN(C)C2CC(=O)N(c3ccccc3)C2=O)cc1OC (stereo unspecified),-10.9,6.31µM*,-1.6,-1.9%,0.8%,-2.0%
O=C(N/N=C/c1cccs1)c1n[nH]c2c1CCC2,45.0*,-1.3%,33.4*,-18.0%,25.1µM*,-1.0%
CCN(CC)S(=O)(=O)c1cc(NC(=O)Cc2ccsc2)ccc1C,23.6,17.9%,-4.1,-2.3%,-1.7%,0.0%
CCC(N=c1cc(-c2ccc(OC)cc2)oc2ccc(C)cc12)C(=O)O (stereo unspecified),77.4*,-2.3%,82.0*,-3.6%,2.2%,-2.3%
CCOc1ccc(/C=C/C(=O)CCC(=O)O)cc1,73.7*,-16.1%,53.9*,3.5%,-4.4%,-0.8%
Cn1cccc1C(=O)C(=O)Nc1ccccc1,90.9*,?,42.6*,?,15.8µM*,1.2%
N/C(=N\OC(=O)c1ccco1)c1ccc(Cl)cc1,83.7*,-16.0%,61.7*,-0.6%,-25.7%,-4.8%
N#C/C(=N\Nc1ccc(Cl)cc1)C(=O)c1ccsc1,52.8*,18.6%,30.7*,2.9%,-0.6%,-12.8%
C#C[C@@]1(OC(C)=O)CC[C@H]2[C@@H]3CCC4=CC(=O)CC[C@@H]4[C@H]3CC[C@@]21C,·,·,·,7.2%,·,·
COc1ccc(/C(C)=N/NC(=O)CNC(=O)c2cccnc2)c(OC)c1,-2.3,-13.9%,-6.8,2.2%,3.9%,-8.2%
OCCn1c(-c2ccc3c(c2)OCO3)csc1=Nc1ccccc1,45.9*,-2.3%,37.0*,2.8%,5.0%,0.4%
Cc1cc(/C=C2/C(=O)NN(c3ccccc3)C2=O)c(C)n1-c1cccc(O)c1,59.7*,-1.1%,57.4*,-5.7%,-5.6%,-3.5%
CCOC(=O)c1c(C)[nH]c(C(=O)CSc2ccccc2)c1C,53.4*,-4.2%,43.4*,-11.6%,1.0%,4.9%
NC(=O)CC(NC(=O)Cc1ccc(Cl)cc1)c1ccc(NC2CC3CCC2C3)c([N+](=O)[O-])c1 (stereo unspecified),-5.1,14.6%,-1.4,1.4%,0.3%,14.5%
Cc1nonc1C1CCCN1C(=O)c1cc(COc2ccc(F)cc2Cl)on1 (stereo unspecified),41.1,14.3%,29.1*,-1.4%,6.8%,0.2%
Cc1ccccc1OC(C)C(=O)NCCCN1CCOCC1 (stereo unspecified),-6.9,9.1%,-3.6,4.5%,-0.7%,·
COc1ccc(NC(=S)Nc2ccccc2)cc1,2.3,8.4%,6.5,-1.9%,-9.1%,-27.1%
C/C(CC(=O)Nc1ccc(Cl)cc1C(F)(F)F)=N\NC(=O)c1cccs1,91.4*,11.7%,54.3*,2.1%,3.9%,-16.6%
Cc1cc(/C=C(\C#N)C(=O)NCc2cccs2)c(C)n1-c1ccc([N+](=O)[O-])cc1,8.1,1.1%,-0.9,-5.7%,2.5%,1.3%
COc1cc(OC)c(NC(=O)c2ccccc2F)cc1Cl,30.5,0.0%,3.7,1.6%,0.7%,-0.4%
CN(C)S(=O)(=O)c1cccc(NC(=O)CCCSc2ccccc2)c1,35.4,3.1%,1.6,-0.4%,9.3%,-11.6%
CCc1cccc(C)c1NC(=O)c1cc(S(=O)(=O)N(Cc2ccc(C(=O)OC)cc2)Cc2ccc(OC)c(OC)c2)ccc1F,·,·,·,3.4%,·,·
C/C(=N\NC(=O)C1CC1)c1ccc(NC(=O)c2ccc(Br)o2)cc1,54.7*,·,24.2*,·,-2.8%,-0.8%
Cc1ccsc1C(=O)OCC(=O)NCCNC(=O)COC(=O)c1sccc1C,·,0.1%,·,1.8%,·,·
O=C(O)/C=C\C(=O)Nc1ccccc1C#Cc1ccccc1,+,-9.0%,58.6*,-14.6%,0.0%,1.8%
SMILES,Shiga toxin inh,RE007 growth inh,CHX counter,Tb PYK inh,LmPK inhibitor,Giardia FBPA inh
Cc1cc([N+](=O)[O-])nn1CC(=O)N/N=C/c1ccccc1F,11.1,9.4%,-1.4,2.7%,1.8%,-1.7%
CCc1cccc(NC(=O)Nc2cccs2)c1,+,-8.7%,28.2*,-12.6%,-1.3%,-16.7%
Cc1cc(/C=C2\Cc3ccccc3C2=O)c(C)n1-c1ccccc1,159.0*,3.8%,79.8*,-9.2%,-22.3%,?
CC(C)(C)S(=O)(=O)Cc1nc(-c2ccc(Cl)c(Cl)c2)cs1,65.0*,13.4%,30.3*,-4.6%,6.3%,-10.1%
COc1ccc(Oc2ncc3nc(C)c(=O)n(C)c3n2)cc1,·,·,·,3.1%,·,-5.9%
COc1ccc(CCNC(=O)Cc2c(C)c3c(cc(C)c4c(C)coc43)oc2=O)cc1OC,·,·,·,3.5%,·,·
O=C(Cn1cnc2c(cnn2-c2ccccc2)c1=O)NC1CCCC1,9.2,2.6%,8.4,-3.3%,1.0%,-0.9%
Cc1cccc(NC(=O)C(=O)NNC(=O)c2ccc(C(C)(C)C)cc2)c1,-13.0,?,8.0,0.7%,0.8%,?
COc1ccccc1N1CCN(C2CCCN(C(=O)CN3CCCC3=O)C2)CC1 (stereo unspecified),-3.9,0.0%,0.8,-1.9%,0.8%,·
Cn1ccc(C(=O)Oc2ccc(C(=O)Nc3ccc(F)cc3F)cc2)n1,53.0,-0.3%,26.1*,-1.1%,-20.7%,-3.0%
CCCCOc1ccc(CNC(=O)C2CCCN(c3nnc(-n4c(C)ccc4C)s3)C2)cc1 (stereo unspecified),·,·,·,-0.9%,·,·
Cn1c(=O)n(CCOc2ccc(Cl)cc2Cl)c2ccccc21,-8.8,3.1%,-0.7,-0.4%,2.0%,0.1%
Cc1cc(C)c2nc(N3CCCC(C(=O)NCCCN4CCOCC4)C3)sc2c1 (stereo unspecified),42.4,9.7%,13.6,-4.5%,-0.5%,-0.2%
CC(C)CN1CCN(Cc2cccc3nccnc23)CC1CCO (stereo unspecified),-6.6,-11.3%,-0.9,-3.0%,0.9%,-2.0%
Cc1csc(NC(=O)CCn2c(=O)sc3ccccc32)n1,17.7,-13.9%,4.1,5.2%,-0.4%,0.1%
CCn1c(-c2ccccc2)csc1=Nc1ccc(O)cc1,81.5*,9.4%,47.9*,-26.0%,2.1%,-9.3%
CCC(=O)Nc1cccc(-c2ccc(N3CCCCC3)nn2)c1,21.8,-13.9%,11.8,0.5%,-12.7%,5.4%
O=C(NCc1ccco1)c1sc2cc(F)ccc2c1Cl,85.9*,-13.5%,38.6*,3.5%,-0.4%,-0.7%
O=C1NC(=O)C(=C2CCOC2=O)N1,·,5.4%,·,-5.3%,·,·
COc1ccc(OCC(=O)N(C)Cc2ccccc2)cc1,32.6,4.4%,15.7,-8.1%,-1.1%,1.4%
CCOC(=O)c1cccc(NC(=O)c2cc3ccccc3o2)c1,57.4*,?,48.9*,2.6%,-0.8%,-2.8%
COc1ccc2[nH]c(=O)c(CNc3cccc(C)c3)cc2c1,37.0,0.1%,29.1*,1.7%,1.7%,?
C[C@H]1CN([C@@H](C)CO)C(=O)CCCn2cc(nn2)CO[C@@H]1CN(C)C(=O)Nc1ccc2c(c1)OCO2,·,-2.2%,·,1.0%,·,·
CN(C)S(=O)(=O)N1CCN(CC(=O)Nc2ccc(F)cc2)CC1,·,2.5%,1.6,6.5%,-1.1%,1.9%
Cc1cc(C)nc(Nc2n[nH]c(C)n2)n1,-1.2,-2.6%,-2.7,2.0%,9.2%,-17.4%
C/C(=N\NC(=S)Nc1ccc(C)cc1)c1cccc(N)c1,53.8*,2.1%,17.3,-1.9%,2.6%,-1.4%
